For one assay, the system named is Staphylococcus aureus. The assay is described as follows: Antibacterial activity against Staphylococcus aureus MRSA ATCC 43300 (CO-ADD:GP_020); MIC in CAMBH media using NBS plates, by Resazurin F(560/590). In kind it is functional. The settings on record: Concentration 20 uM, ASSAY_TEST Inhibition of Bacterial Growth, detection method Resazurin, Fluorescence (ex560/em590), MEDIA CAMHB, plate type 384well, CORNING #3640, time 18 hr.

The test system of the next assay is Acinetobacter baumannii. Kind of assay: Antibacterial activity against Acinetobacter baumannii ATCC 19606 (CO-ADD:GN_034); MIC in CAMBH media using NBS plates, by Resazurin F(560/590). In kind it is functional. The settings on record: Concentration 20 uM, ASSAY_TEST Inhibition of Bacterial Growth, detection method Resazurin, Fluorescence (ex560/em590), MEDIA CAMHB, plate type 384well, CORNING #3640, time 18 hr. (In general: The colour change of resazurin is a common sign of viable cells or microbes.)

The subject of another assay is Escherichia coli. The assay is described as follows: Antibacterial activity against Escherichia coli ATCC 25922 (CO-ADD:GN_001); MIC in CAMBH media using NBS plates, by Resazurin F(560/590). In kind it is functional. The note with it: Concentration 20 uM, ASSAY_TEST Inhibition of Bacterial Growth, detection method Resazurin, Fluorescence (ex560/em590), MEDIA CAMHB, plate type 384well, CORNING #3640, time 18 hr.

The test system of another assay is Klebsiella pneumoniae. The settings on record: Concentration 20 uM; ASSAY_TEST Inhibition of Bacterial Growth; detection method Absorption (OD600); MEDIA CAMHB; plate type 384well; NBS; CORNING #3640; time 18 hr.
The next assay has as its system Candida albicans. The note with it: 20 µM.
The next assay has as its system Cryptococcus neoformans. The settings on record: Concentration 20 uM; ASSAY_TEST Inhibition of Fungal Growth; detection method Resazurin; Absorption (OD600-OD570); plate type 384well; NBS; CORNING #3640.

For part of these data: Results with a measured potency or affinity are listed apart.

As a reminder, the Inhibition is the relative decrease from the control value, in per cent. With `C=C1C(=O)O[C@@H]2C[C@@H](C)[C@@H]3C=CC(=O)[C@@]3(C)[C@@H](O)[C@H]12` [HELENALIN], the Inhibition with Staphylococcus aureus is 9.39%; in the assay on Acinetobacter baumannii it was -4.22%; in the assay on Escherichia coli it was 4.79%; in the assay with Klebsiella pneumoniae it was 9.92%; in the assay on Candida albicans it was 2.42%; in the assay on Cryptococcus neoformans, -2.82%.

Turning to `C1CCC(NC2CCCCC2)CC1.COC1C(OC(=O)/C=C/C=C/C=C/C=C/C(=O)O)CCC2(CO2)C1C1(C)OC1CC=C(C)C` (stereo not given), the Inhibition with Staphylococcus aureus was 16.49%; with Acinetobacter baumannii, -13.86%; in the assay on Escherichia coli it was 8.82%; with Klebsiella pneumoniae, -0.23%; in the assay on Candida albicans, 9.6%; with Cryptococcus neoformans, -7.96%.

`CC[C@H]1CN2CCc3cc(OC)c(OC)cc3[C@@H]2C[C@@H]1C[C@H]1NCCc2c1[nH]c1ccc(O)cc21` [TUBULOSINE]: the Inhibition with Staphylococcus aureus was 2.68%; in the assay on Acinetobacter baumannii it was -12.49%; in the assay on Escherichia coli it was 3.63%; with Klebsiella pneumoniae it was -0.53%; in the assay on Candida albicans, 2.67%; with Cryptococcus neoformans it was -8.19%.

Take `CC12C(=O)C=CCC1=CCC1C2CCC2(O)C(=O)OC3(C)C4CC5(C)C(COC16OC23C5C6=O)C(=O)O4` (stereo not given): the Inhibition in the assay on Staphylococcus aureus was 21.05%; in the assay on Acinetobacter baumannii, -16.5%; with Escherichia coli, 8.61%; in the assay with Klebsiella pneumoniae, -1.2%; with Candida albicans it was -2.84%; with Cryptococcus neoformans, -7.36%.

As to `CC1OC(=O)C2CC3CCCCC3C(/C=C/C3CCCC(C)N3C)C12` (stereo not given), the Inhibition is 14.11% in the assay on Staphylococcus aureus; -6.83% in the assay with Acinetobacter baumannii; 5.85% in the assay with Escherichia coli; 4.75% with Klebsiella pneumoniae; 0.31% in the assay on Candida albicans; -10.1% with Cryptococcus neoformans.

Turning to `CC(=O)OC(C)(C)/C=C/C(=O)[C@](C)(O)[C@H]1[C@H](O)C[C@@]2(C)[C@@H]3CC=C4[C@@H](C=C(O)C(=O)C4(C)C)[C@]3(C)C(=O)C[C@]12C` [CUCURBITACIN E], the Inhibition is -16.96% in the assay with Staphylococcus aureus; -9.18% in the assay with Acinetobacter baumannii; 4.67% in the assay on Escherichia coli; -1.27% in the assay on Klebsiella pneumoniae; -1.39% with Candida albicans; -7.52% in the assay on Cryptococcus neoformans.

As for `CC1CCC2C(C)C(=O)OC3OC4(C)CCC1C32OO4` (stereo not given), the Inhibition in the assay with Staphylococcus aureus was 7.59%; in the assay on Acinetobacter baumannii, -3.18%; with Escherichia coli it was 7.05%; in the assay on Klebsiella pneumoniae, 14.85%; with Candida albicans, 23.7%; with Cryptococcus neoformans, -16.17%.

Take `CC(O)CCC(=O)c1ccoc1` (stereo not given): the Inhibition in the assay with Staphylococcus aureus is -1.39%; in the assay with Acinetobacter baumannii, -6.14%; in the assay with Escherichia coli, 1.51%; in the assay with Klebsiella pneumoniae, -0.54%; in the assay with Candida albicans, -0.15%; with Cryptococcus neoformans, -5.46%.

As for `COC1C(O)C(C)OC(OC2C(Oc3cccc4c(O)c5c(=O)oc6ccc(C)c7c(=O)oc(c34)c5c67)OC(C)C(O)C2O)C1O` (stereo not given), the Inhibition in the assay with Staphylococcus aureus is -17.7%; with Acinetobacter baumannii, -6.91%; with Escherichia coli, -0.53%; with Klebsiella pneumoniae it was 2.04%; with Candida albicans, -2.79%; with Cryptococcus neoformans, -9.89%.

For the compound `COc1ccc2c(c1O)-c1c(OC)c(OC)cc3c1C(C2)N(C)CC3` (stereo not given), the Inhibition with Staphylococcus aureus was 23.71%; in the assay with Acinetobacter baumannii it was 2.34%; with Escherichia coli it was 4.51%; with Klebsiella pneumoniae it was 6.13%; in the assay with Candida albicans it was -0.15%; in the assay on Cryptococcus neoformans it was -10.21%.

Regarding `C[C@H]1CCC/C=C/[C@@H]2C[C@H](O)C[C@H]2[C@H](O)/C=C/C(=O)O1` [BREFELDIN A], the Inhibition with Staphylococcus aureus was 11.17%; with Acinetobacter baumannii, -7.42%; in the assay with Escherichia coli, 11.85%; in the assay on Klebsiella pneumoniae, -5.16%; with Candida albicans, 51.3%; in the assay with Cryptococcus neoformans it was -9.22%.

As to `CC[C@](C)(O)C(=O)O[C@H]1C(=O)O[C@@H]2C[C@H]3C(C)=C[C@H](O)[C@@H](O)[C@]3(C)[C@H]3[C@@]4(O)OC[C@]32[C@@H]1[C@@H](C)[C@H]4O`, the Inhibition in the assay on Staphylococcus aureus is 12.34%; in the assay with Acinetobacter baumannii it was -9.38%; in the assay on Escherichia coli, 1.71%; with Klebsiella pneumoniae, 10.36%; in the assay on Candida albicans, 4.77%; in the assay with Cryptococcus neoformans it was -4.27%.

As for `CC(C)(O)C1C2OC(=O)C1C1(O)CC3OC34C(=O)OC2C14C` (stereo not given), the Inhibition is -15.24% in the assay with Staphylococcus aureus; -3.06% in the assay on Acinetobacter baumannii; 2.11% with Escherichia coli; 1.65% in the assay on Klebsiella pneumoniae; 3.44% with Candida albicans; -6.7% in the assay on Cryptococcus neoformans.

For the compound `CN1CCc2cc3c(cc2[C@H]1[C@@H]1OC(=O)c2c1ccc1c2OCO1)OCO3` [BICUCULLINE], the Inhibition is 11.14% in the assay with Staphylococcus aureus; -4.97% in the assay with Acinetobacter baumannii; 3.43% in the assay with Escherichia coli; 11.38% in the assay with Klebsiella pneumoniae; -1.4% with Candida albicans; -11.52% in the assay on Cryptococcus neoformans.

Take `CCCCCC(O)C1C(=O)OC(C)C(O)/C=C/C=C/C=C/C=C/C=C(\C)C(O)C(O)C(O)CC(O)CC(O)CC(O)CC(O)CC1O` (stereo not given): the Inhibition in the assay with Staphylococcus aureus was -5.29%; with Acinetobacter baumannii, 1.14%; in the assay with Escherichia coli, 2.6%; in the assay with Klebsiella pneumoniae, 3.06%; in the assay with Candida albicans, -5.54%; in the assay with Cryptococcus neoformans, -5.55%.

Values taken from ChEMBL document CHEMBL4296183, “CO-ADD screening of NIH NCI Natural Product Set III” (2020).
